Assay results reported in the supplement of paper PMC9177965.
Where “and” joins values, the source holds several entries; their conditions need not be identical. Equal entries are not always repeated.

These compounds were tested on HT29 RNF43 G659fs (RNF43 659mut, CRISPR-edited) (assay: cell viability activity relative to DMSO (negative = inhibition); higher = more viable cells (less growth inhibition)). Details: 5 µM; 96 h.
Procedure: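 Broad Repurposing Library primary screen at a single dose of 5 uM. HT29 sg-Ctrl and HT29 RNF43 G659fs CRISPR-edited isogenic cells were seeded at 2500 cells/well in 384-well plates in duplicate and treated for 96 h. Viability was read by CellTiter-Glo and reported as % activity relative to DMSO, with MG132 as the positive control (negative = growth inhibition).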
Compound CCN(CC)CCOc1ccc(C(=C(Cl)c2ccccc2)c2ccccc2)cc1 has a cell viability activity of -98.4%.
Work on C=CCc1cccc(/C=N/NC(=O)CN2CCN(Cc3ccccc3)CC2)c1O yielded a cell viability activity of -71.9%.
Compound C=CC(=O)Nc1cc(Nc2nccc(-c3cn(C)c4ccccc34)n2)c(OC)cc1N(C)CCN(C)C has a cell viability activity of -82.3%.
Work on CCC(=O)N1CCN(c2ccc(-n3c(=O)ccc4cnc5ccc(-c6cnc7ccccc7c6)cc5c43)cc2C(F)(F)F)CC1 yielded a cell viability activity of -56.6%.
With NC(=O)c1cnc(N[C@@H]2CCCC[C@@H]2N)nc1Nc1cccc(-n2nccn2)c1 the cell viability activity was -35.6% and -40.3%.
For C1CCC(C(CC2CCCCN2)C2CCCCC2)CC1 (configuration not stated), the cell viability activity was -92.4%.
COc1cc2c(Oc3ccc(NC(=O)C4(C(=O)Nc5ccc(F)cc5)CC4)cc3F)ccnc2cc1OCCCN1CCOCC1 was tested, and the cell viability activity was -92.2%.
Cc1csc(-c2nnc(Nc3ccc(Oc4ncccc4-c4ccnc(N)n4)cc3)c3ccccc23)c1 was tested, and the cell viability activity was -28.2%.
CSc1ccccc1Nc1nc(N2CCNCC2)nc2c(NCC3CC3)ncnc12 showed a cell viability activity of -95.8%.
Compound COc1ccc(-c2cc3c(C)nc(N)nc3n([C@H]3CC[C@H](OCCO)CC3)c2=O)cn1 has a cell viability activity of -94%.
CC(C)(C)c1cc(NC(=O)Nc2ccc(-c3cn4c(n3)sc3cc(OCCN5CCOCC5)ccc34)cc2)no1 was tested, and the cell viability activity was -46.2%.
Work on COC(=O)C1=C(C)NC(C)=C(C(=O)OC2CCCN(Cc3ccccc3)C2)C1c1cccc([N+](=O)[O-])c1 (configuration not stated) yielded a cell viability activity of -85.8%.
In the case of CCc1c2c(nc3ccc(O)cc13)-c1cc3c(c(=O)n1C2)COC(=O)[C@]3(O)CC, the cell viability activity is reported as -84%.
Compound C#CCC(Cc1cnc2nc(N)nc(N)c2n1)c1ccc(C(=O)N[C@@H](CCC(=O)O)C(=O)O)cc1 (some centres not stated) has a cell viability activity of -68.9%.
Compound Nc1ccccc1NC(=O)c1ccc(CNc2nccc(-c3cccnc3)n2)cc1 has a cell viability activity of -87.7%.
Nc1ccc2cc3ccc(N)cc3nc2c1 was tested, and the cell viability activity was -64.5%.
CC1=NN(c2ccc(C(=O)O)cc2)C(=O)/C1=C\c1ccc(-c2cc(C)c(C)cc2[N+](=O)[O-])o1 gave a cell viability activity of -62.3%.
Compound Cn1c(Nc2ccc(C(F)(F)F)cc2)nc2cc(Oc3ccnc(-c4ncc(C(F)(F)F)[nH]4)c3)ccc21 has a cell viability activity of -82%.
For COc1ccc(-c2cc3nccn3c(Nc3ncccc3C(N)=O)n2)cc1OC, the cell viability activity was -27.9%.
CNc1nc(-c2ccc3c(N)n[nH]c3c2)cc(N2C[C@@H](C(=O)NC3CCCCC3)CC[C@H]2C)n1 gave a cell viability activity of -31.4%.
For C=C1CC[C@@H]2[C@](C)(CO)[C@H](O)CC[C@@]2(C)[C@@H]1C/C=C1/C(=O)OC[C@H]1O, the cell viability activity was -27.5%.
C[C@H]1[C@H](OC(=O)CCC(=O)O)O[C@@H]2O[C@@]3(C)CC[C@H]4[C@H](C)CC[C@@H]1[C@@]24OO3 was tested, and the cell viability activity was -42.8% and -37.2%.
With CCN(CC)CCNC(=O)c1c(C)[nH]c(/C=C2\C(=O)Nc3ccc(F)cc32)c1C the cell viability activity was -99.7%.
In the case of CN(C)CCN1C(=O)c2cccc3cc(N)cc(c23)C1=O, the cell viability activity is reported as -53.7%.
CCOc1cc2ncc(C#N)c(Nc3ccc(OCc4cccc(F)c4)c(Cl)c3)c2cc1NC(=O)/C=C/CN(C)C was tested, and the cell viability activity was -30.8%.
O=[N+]([O-])c1ccc2c(c1)S(=O)(=O)C=C2 gave a cell viability activity of -95%.
In the case of Cc1cc(Nc2ncc(Cl)c(Nc3ccccc3S(=O)(=O)C(C)C)n2)c(OC(C)C)cc1C1CCNCC1, the cell viability activity is reported as -97.2%.
With O=C(/C=C\n1cnc(-c2cc(C(F)(F)F)cc(C(F)(F)F)c2)n1)N1CC(F)(F)C1 the cell viability activity was -72.2%.
Compound C[C@@H](C(=O)O)c1ccc(-c2ccccc2)c(F)c1 has a cell viability activity of -68.9%.
Cc1ccccc1N(C)C(=O)c1ccc([S+]([O-])c2nccs2)c([N+](=O)[O-])c1 (configuration not stated) was tested, and the cell viability activity was -49.2%.
CC[C@H](CO)Nc1nc(NCc2ccc(-c3ccccn3)cc2)c2ncn(C(C)C)c2n1 was tested, and the cell viability activity was -92%.
CCCCNc1ncc2c(-c3ccc(CN4CCN(C)CC4)cc3)cn([C@H]3CC[C@H](O)CC3)c2n1 gave a cell viability activity of -89.4%.
With O=C(O)c1ccc[n+]([O-])c1 the cell viability activity was -66%.
Compound CCN(CC)CCOc1ccc(Nc2ncc3cc(-c4c(Cl)cccc4Cl)c(=O)n(C)c3n2)cc1 has a cell viability activity of -86.7%.
For CCN1CCN(Cc2ccc(Nc3ncc(F)c(-c4cc(F)c5nc(C)n(C(C)C)c5c4)n3)nc2)CC1, the cell viability activity was -49.8%.
Compound C[C@H]1O[C@@H](O[C@H]2[C@@H](O)C[C@H](O[C@H]3[C@@H](O)C[C@H](O[C@H]4CC[C@@]5(C)[C@H](CC[C@@H]6[C@@H]5CC[C@]5(C)[C@@H](C7=CC(=O)OC7)CC[C@]65O)C4)O[C@@H]3C)O[C@@H]2C)C[C@H](O)[C@@H]1O has a cell viability activity of -92.2%.
For O=P(O)(O)C(O)(Cn1ccnc1)P(=O)(O)O, the cell viability activity was -39.2%.
